# Screening results from PubChem BioAssay.
# Pf apPOL block – Pf-apPOL DNA polymerase inhibition; Recombinant Pf-apPOL, molecular beacon fluorescence, 1.5 h; inhibition, % at 10 µM; hit rate 0.25% among 210,000; AID 1794808
# mHTT-CaM PPI inh – disrupts binding of mutant huntingtin to calmodulin. P42858. AlphaScreen His-mHTT/GST-CaM binding, luminescence. inhibition, % at 15 µM. hit rate 3.6% among 190,000. AID 1671202;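 further: 0% = both proteins with DMSO and 100% = one protein alone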
# * hit, by the source's call; i = inactive; / = no result given; ! = not active in a repeat. Only some compounds are listed: those with a hit (about 3.5% of all), similar ones and a draw of the others. No stated cut-off is given here; in the data, active means inhibition above about 50%; inactive means the rest.
SMILES,Pf apPOL block,mHTT-CaM PPI inh
COc1ccc(-n2c(/C=C/c3ccc(O)c(OC)c3)nc3ccccc3c2=O)cc1,-3.8,10.1
NC(Cc1cc(O)c(O)cc1O)C(=O)O (centres undefined),81.4*,/
CC12CN3CC(C)(CN(C1)C3c1ccncc1)C2=O (centres undefined),-4.7,2.0
CN(C)C(=O)Oc1ccc2c(c1)OC(=CC=Cc1ccccc1)C2=O,-4.0,59.0*!
CNC(C)c1ccc2c(c1)OCCO2 (centres undefined),-37.9,-1.5
CC1N=C(c2ccccc2)c2ccccc2N(CC(=O)Nc2ccc(F)cc2Cl)C1=O (centres undefined),-18.9,5.0
O=C1NC(=O)C(CCc2ccncc2)(CCc2ccncc2)C(=O)N1CCC1=CCCCC1,-6.3,36.3
Cc1cccc(-n2c(/C=C/c3cccnc3)nc3ccccc3c2=O)c1,-9.2,100.2*
COc1ccc(N2CCN(Cc3ccc(Cl)cc3Cl)CC2)cc1,-5.4,61.0*
O=Cc1nc2ccccc2n1Cc1ccc(Cl)cc1Cl,-5.7,95.4*
CN1CCCN(Cc2c[nH]c3ccccc23)CC1,-4.0,-3.8
O=[N+]([O-])c1c(Br)sc(Br)c1[N+](=O)[O-],/,51.8*
Cc1cccc(CC(=O)N2CCCN(C3CCN(Cc4ccc(F)cc4)C3=O)CC2)c1 (centres undefined),1.4,86.2*
CN(C)c1ccc(CN2CCN(Cc3ccccc3)CC2)cc1,-3.3,3.0
COc1ccc(N=Cc2cc3c(cc2O)OC(N)=C(C#N)C3c2ccco2)cc1 (centres undefined),-3.3,71.0*
CCc1ccc(C(=O)N2CCC3(C2)C(=O)N(C)c2ccc(OC)cc23)cc1 (centres undefined),-5.4,27.2
CCCNC(=O)OCC12COCN1COC2,/,-6.5
COc1cc(CNCCc2c[nH]c3ccccc23)c([N+](=O)[O-])cc1OC,-1.3,14.5
COc1ccc2c(c1)C1(CCN(C(=O)c3ccccc3F)C1)C(=O)N2 (centres undefined),1.0,0.9
CC1CN(c2ccc(C(F)(F)F)cc2[N+](=O)[O-])CC(C)N1 (centres undefined),2.1,-3.0
CC(C)(C)c1ccc(OCCNc2ccc([N+](=O)[O-])c3cccnc23)cc1,-2.6,1.0
CC(C)C/C(=N\O)c1cn(C)c2ccccc12,/,i
Cc1ccc(C)c(N2CCN(Cc3cc(Br)ccc3O)CC2)c1,-6.6,-25.3
CC(Nc1ccc([N+](=O)[O-])c2cccnc12)c1ccccc1 (centres undefined),0.7,5.6
O=C1C2CCCN2C(c2cccnc2)N1c1ccc(Cl)c(Cl)c1 (centres undefined),-2.2,21.3
SMILES,Pf apPOL block,mHTT-CaM PPI inh
COc1ccc(OC)c(NC(=O)c2nc(C)n(C3CCN(C)CC3)c2C)c1,-4.7,27.2
Fc1nc(N2CCNCC2)c(F)c(Sc2ccc(Cl)cc2)c1F,/,96.3*
NCCc1c[nH]c2ccc(OCc3ccccc3)cc12,2.6,80.1*!
O=C(O)c1cccc2c1NC(C(=O)O)C1CC(Sc3ccccc3[N+](=O)[O-])C(Cl)C21 (centres undefined),-5.0,77.0*
O=C1c2ccccc2C(=O)c2ccccc21,3.1,/
Nc1cc2nc3ccccc3nc2cc1O,0.1,100.3*
O=[N+]([O-])/C=C/c1ccccc1C(F)(F)F,/,-7.4
Cc1ccc(CN2CCN(c3ccccc3)CC2)c(C)c1,-0.3,-2.7
C=CCSc1nc2ccccc2c(=O)n1-c1ccc(OC)cc1,1.6,-7.2
O=C(c1nn(CCN2CCCCC2)c2ccccc12)N1CCCC1,-6.5,13.5
O=C1C2CCCN2C(c2ccncc2)N1c1ccc(Cl)c(Cl)c1 (centres undefined),0.4,85.3*
CN1C2CCC1CC(N=Cc1ccccc1)C2 (centres undefined),-5.6,/
CCCn1cc(C(=O)N2CCOCC2)c2cccnc21,-2.4,0.0
Cc1cc(I)ccc1NC(=O)C(Cl)(Cl)Cl,2.3,-11.4
Cc1ccc(N2CCN(CCc3ccccc3)CC2)cc1,-2.9,14.9
O=Cc1nc2ccccc2n1Cc1ccccc1,-4.8,35.2
Cc1ccc(NC(=O)c2cc([N+](=O)[O-])ccc2N2CCNCC2)cc1,0.7,0.3
COc1cccc(-n2c(/C=C/c3cccc([N+](=O)[O-])c3)nc3ccccc3c2=O)c1,-1.0,26.5
COc1ccc(C=C2C(=O)NC(=S)NC2=O)cc1Br,64.2*,/
O=C(Cc1ccccc1)N1CCN(Cc2ccccc2F)CC1,-0.4,-4.0
COc1cc(Br)cc(/C=C/[N+](=O)[O-])c1O,-0.8,71.9*
NCCc1nc2ccccc2[nH]1,-0.7,-4.6
CC/C(=C\c1ccc(O)c(OC)c1)[N+](=O)[O-],-2.2,20.1
COC(=O)C12CCCC(C)(C)C1CCc1cc(C(C)C)c(OC(C)=O)c(OC(C)=O)c12 (centres undefined),-3.6,/
O=C(c1ccc2c(c1)ncn2-c1ccc(OCc2ccccc2)cc1)N1CCC2(CC1)OCCO2,-6.4,52.0*
SMILES,Pf apPOL block,mHTT-CaM PPI inh
Cc1nn(-c2ccccc2)c([Se])c1C=NC1CCCCC1,-0.9,63.0*
CN1C2C=C3[C@H](C1CC2)[C@@H](c1ccc(Cl)cc1)C(C#N)=C(N)C3(C#N)C#N (some centres undefined),/,-4.4
COc1ccc(NC(=O)c2nc(C)n(C3CCN(C)CC3)c2C)c(OC)c1,58.6*,21.3
c1ccc2c(c1)CCc1c-2[nH]c2ccccc12,-4.8,62.5*
O=[N+]([O-])c1cc2c(cc1CNCCc1c[nH]c3ccccc13)OCO2,-2.0,68.4*
O=C(O)C1Cc2cc(C(F)(F)F)ccc2N2CCCCC12 (centres undefined),2.6,50.4*
Nc1cc2nc3ccccc3nc2cc1N,/,19.1
O=[N+]([O-])c1cc(SC(F)(F)F)cc([N+](=O)[O-])c1N1CCNCC1,1.1,4.0
COc1ccc(-n2cnc3cc(C(=O)N4CCC5(CC4)OCCO5)ccc32)cc1,-2.1,6.0
CN(C)C(CN)c1cn(C)c2ccccc12 (centres undefined),-0.1,69.4*
COc1cc(/C=C/[N+](=O)[O-])c(OC)cc1C,-3.8,24.8
Ic1ccc2c(c1)C1C=CCC1C(c1cccnc1)N2 (centres undefined),-3.0,97.0*
COc1cccc(CN2CCN(Cc3ccccc3)CC2)c1OC,4.4,-2.5
CN(C)c1ccc(CN2CCN(c3ccccc3Cl)CC2)cc1,-7.5,53.1*
CCC(C)n1[nH]c(=O)c2c1NC(=O)CSC2c1ccc(OCc2ccccc2)cc1 (centres undefined),-4.7,14.0
O=C(Cc1ccsc1)N1CCCN(C2CCN(Cc3ccc(F)cc3)C2=O)CC1 (centres undefined),0.8,39.2
NCCc1cc(O)c(O)cc1O,/,31.3
Cc1ccc(CC2C(=O)N(C)C(=O)N(C)C2=O)s1,-6.1,6.8
Cn1cc(C(=O)N2CCOCC2)c2cccnc21,-6.2,-5.5
O=[N+]([O-])c1cccc(/C=C2\C(=N\O)C3CCN2CC3)c1,-3.7,i
c1ccc(Oc2ccc3[nH]cc(CCN4CC4)c3c2)cc1,/,71.9*
c1cncc(-c2noc(C3CNCC34CCOCC4)n2)c1 (centres undefined),-6.7,0.4
Cc1ccc(-n2cccc2C=C2C(=O)NC(=O)NC2=O)cc1Cl,4.3,80.0*
COc1cc(NC(=O)CN2C(=O)C(C)N=C(c3ccccc3)c3ccccc32)cc(OC)c1 (centres undefined),-8.5,35.0
CCC12CN3CC(CC)(CN(C1)C3c1ccccn1)C2O (centres undefined),-14.4,100.0*
